15 compounds from PubChem BioAssay can be followed below.

SMILES strings stand for the structures. Activity calls are given as the source filed them.

Assay [1] concerns Plasmodium falciparum Sir2 (PF13_0152, Sir2A). In words: pfSir2 binders on small-molecule microarrays, primary screen, biochemical, small-molecule microarray, 635 nm fluorescence (AID 1098).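 Note: score merges spot fluorescence intensity with its signal-to-noise ratio.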 The settings on record: small-molecule microarray binding, fluorescence 635 nm; higher = more signal.
Assay [2] in a line: small-molecule microarray binders of probe aDKK1, primary screen, biochemical, biotinylated probe, 635/667 nm fluorescence (AID 1099).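 Note: score merges 667nm spot fluorescence with signal to noise across triplicate slides; reference of the scale not given here.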 To be noted: higher = more signal.
The nature of assay [3]: small-molecule microarray binders of probe aCHRDL2, primary screen, biochemical, biotinylated probe, 635/667 nm fluorescence (AID 1100). To be noted: higher = more signal.
The nature of assay [4]: splicing luciferase reporter signal modulators, primary screen, spliceosome inhibition project, cell-based, HEK293, splice +/- reporter (AID 1101).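 Note: HEK293 cells carrying a splicing-competent luciferase reporter gene; test concentration not given here.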 To be noted: luminescence, 24 h, higher = more signal, called active from +8 up or from −8 down. On the technique in general: Reporter assays use an easily measured gene product as a stand-in for the process of interest.
Assay [5] has as its target Fibroblast growth factor 10 (Homo sapiens) (UniProt O15520). Nature of the assay: FGF10 binders on small-molecule microarrays, primary screen, biochemical, small-molecule microarray, 635 nm fluorescence (AID 1102). The settings on record: FGF10 binding, fluorescence 635 nm, higher = more signal.
Assay [6] has as its system glycogen synthase kinase-3 (GSK3A per assay name; protocol says GSK3B). Nature of the assay: GSK3 binders on small-molecule microarrays, primary screen, biochemical, small-molecule microarray, 635 nm fluorescence, GSK3A (AID 1103). Note: the record names both GSK3A and GSK3B. To be noted: small-molecule microarray binding, fluorescence 635 nm; higher = more signal.
Assay [7] concerns the target Epidermal growth factor receptor (Homo sapiens) (UniProt P00533). Nature of the assay: EGFR binders on small-molecule microarrays, primary screen, biochemical, small-molecule microarray, 635 nm fluorescence (AID 1104).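 Note: score merges 667 nm emission intensity with spot signal to noise over triplicate slides.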 The settings on record: EGFR binding, higher = more signal.
The target of assay [8] is Follistatin-related protein 3 (Homo sapiens) (UniProt O95633). Nature of the assay: FSTL3 binders on small-molecule microarrays, primary screen, biochemical, small-molecule microarray, 635 nm fluorescence (AID 1105).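 Note: score merges emission near 667 nm and signal to noise per printed spot across three slides.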 The settings on record: FSTL3 binding, higher = more signal.
Assay [9] deals with Dickkopf-related protein 1 (Homo sapiens) (UniProt O94907). Nature of the assay: DKK1 binders on small-molecule microarrays, primary screen, biochemical, small-molecule microarray, 635 nm fluorescence scan (AID 1106).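 Note: score merges emission near 667 nm with signal to noise over three replicate slides.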 To be noted: DKK1 binding, higher = more signal.
Assay [10] deals with Inhibin beta A chain (activin A). In words: INHBA (activin A) binders on microarrays, primary screen, biochemical, small-molecule microarray, 635 nm fluorescence scan (AID 1107).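 Note: mouse activin A protein probed at 4.33 µg/mL on printed slides; score merges bound-protein fluorescence near 667 nm with spot signal-to-noise.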 To be noted: small-molecule microarray binding, higher = more signal.

Dickkopf-related protein 1 (Homo sapiens), sequence (O94907 whole entry, looked up): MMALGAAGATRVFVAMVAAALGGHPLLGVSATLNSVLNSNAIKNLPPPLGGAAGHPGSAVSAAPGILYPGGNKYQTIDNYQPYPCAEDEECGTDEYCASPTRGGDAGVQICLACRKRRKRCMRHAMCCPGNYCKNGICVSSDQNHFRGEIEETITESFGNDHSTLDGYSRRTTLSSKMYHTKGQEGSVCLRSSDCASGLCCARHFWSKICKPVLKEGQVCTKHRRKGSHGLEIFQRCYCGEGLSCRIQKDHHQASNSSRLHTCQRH
Fibroblast growth factor 10 (Homo sapiens), sequence (O15520 whole entry, looked up): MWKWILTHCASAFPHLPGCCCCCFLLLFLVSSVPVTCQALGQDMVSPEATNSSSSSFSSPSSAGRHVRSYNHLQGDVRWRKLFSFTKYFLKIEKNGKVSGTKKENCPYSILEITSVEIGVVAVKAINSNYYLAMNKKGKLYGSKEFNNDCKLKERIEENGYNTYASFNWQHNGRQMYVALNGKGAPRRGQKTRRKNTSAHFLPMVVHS
Epidermal growth factor receptor (Homo sapiens), sequence (P00533 whole entry, looked up): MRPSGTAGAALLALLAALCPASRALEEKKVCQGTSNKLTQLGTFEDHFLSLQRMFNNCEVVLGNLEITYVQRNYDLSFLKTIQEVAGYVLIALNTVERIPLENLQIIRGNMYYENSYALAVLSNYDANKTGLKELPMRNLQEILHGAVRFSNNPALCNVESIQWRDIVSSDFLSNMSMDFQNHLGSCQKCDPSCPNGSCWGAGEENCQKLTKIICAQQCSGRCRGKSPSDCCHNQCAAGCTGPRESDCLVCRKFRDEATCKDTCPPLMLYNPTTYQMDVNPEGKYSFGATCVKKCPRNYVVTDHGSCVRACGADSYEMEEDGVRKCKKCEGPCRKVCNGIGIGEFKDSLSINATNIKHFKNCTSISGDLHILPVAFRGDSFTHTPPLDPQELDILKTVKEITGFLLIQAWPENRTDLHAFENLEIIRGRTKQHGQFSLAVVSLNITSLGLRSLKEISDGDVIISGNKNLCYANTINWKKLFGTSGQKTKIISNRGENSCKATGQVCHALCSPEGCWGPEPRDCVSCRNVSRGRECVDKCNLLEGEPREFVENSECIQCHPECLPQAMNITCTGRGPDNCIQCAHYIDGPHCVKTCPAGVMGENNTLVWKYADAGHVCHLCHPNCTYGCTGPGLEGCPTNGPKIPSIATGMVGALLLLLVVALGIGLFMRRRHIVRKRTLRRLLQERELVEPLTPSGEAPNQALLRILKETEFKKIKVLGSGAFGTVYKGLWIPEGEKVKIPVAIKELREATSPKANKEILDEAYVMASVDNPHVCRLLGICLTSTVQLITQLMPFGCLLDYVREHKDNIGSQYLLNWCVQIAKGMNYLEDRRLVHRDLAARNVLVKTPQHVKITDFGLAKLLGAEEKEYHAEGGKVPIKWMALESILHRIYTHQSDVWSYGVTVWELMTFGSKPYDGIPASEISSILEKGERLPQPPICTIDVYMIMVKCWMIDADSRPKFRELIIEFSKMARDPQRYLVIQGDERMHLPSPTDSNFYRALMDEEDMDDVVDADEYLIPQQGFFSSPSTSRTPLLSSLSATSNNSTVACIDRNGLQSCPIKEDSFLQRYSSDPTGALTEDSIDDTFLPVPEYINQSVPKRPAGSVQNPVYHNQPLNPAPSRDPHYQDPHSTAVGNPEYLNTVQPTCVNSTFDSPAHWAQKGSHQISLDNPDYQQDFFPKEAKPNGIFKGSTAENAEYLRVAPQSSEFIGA
Follistatin-related protein 3 (Homo sapiens), sequence (O95633 whole entry, looked up): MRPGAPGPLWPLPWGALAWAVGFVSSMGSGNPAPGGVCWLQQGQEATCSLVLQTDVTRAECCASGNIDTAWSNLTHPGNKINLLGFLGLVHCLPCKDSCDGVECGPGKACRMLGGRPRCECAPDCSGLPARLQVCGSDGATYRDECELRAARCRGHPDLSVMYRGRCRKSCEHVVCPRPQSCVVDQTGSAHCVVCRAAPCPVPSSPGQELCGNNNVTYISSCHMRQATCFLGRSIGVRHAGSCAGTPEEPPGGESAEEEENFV

Regarding `O=C1C[C@@](C(=O)NC2CC2)(c2ccc([N+](=O)[O-])cc2)[C@@H](c2ccc(CO)cc2I)N1C1CCCCC1`, the composite z-score in assay [1] is 1.02; in [2], 0.666; in assay [3] it was -0.0524; in [5], 1.19; in assay [6], 0.931; in assay [7], 0.414. Besides, the composite z-score in [8] amounted to 1.25; in assay [9], 0.486; in [10], 0.245. The z-score in [4] was -0.497 (inactive).

Take `O=C(N1CCCCC1)[C@]1(Cc2ccccc2)N=C(c2ccc(OCCCO)cc2)O[C@@H]1c1ccccc1`: the composite z-score in assay [1] was 1.05; in assay [2] it was 0.887; in [3], 1.08; in assay [5], 0.956; in assay [6], 0.669; in assay [7], -0.394. Further, the composite z-score in assay [8] is 0.512; in assay [9], -0.474; in assay [10], 0.99. Besides, the z-score in assay [4] was -0.555 (inactive).

Take `O=C(NC1CC1)[C@@H]1c2ccccc2C(=O)N(Cc2ccccc2Cl)[C@H]1c1ccc(CO)cc1`: the composite z-score was 0.814 in [1]; 0.893 in assay [2]; 1.02 in assay [3]; 0.474 in assay [5]; 1.24 in [6]; 0.186 in assay [7]. In addition, the composite z-score in assay [8] was 0.654; in [9], 0.63; in [10] it was 1.17. The z-score in assay [4] is -0.544 (inactive).

For the compound `COC(=O)[C@H](Cc1ccccc1)N[C@@H](/C=C/C1CC1)[C@H](O)Cc1ccccc1`, the composite z-score in assay [1] is 1.02; in assay [2], -0.157; in assay [3], 0.442; in [5], -0.865; in [6] it was -0.637; in assay [7], -0.463. Further, the figures for the composite z-score in assay [8], in assay [9] and in assay [10] were -0.862, -0.429 and 0.437, respectively. The z-score in [4] was 0.488 (inactive).

Take `O=C1C[C@@](C(=O)NCCN2CCOCC2)(c2ccc([N+](=O)[O-])cc2)[C@@H](c2ccc(CO)cc2)N1CC12CC3CC(CC(C3)C1)C2`: the composite z-score in assay [1] turned out to be 0.866; in assay [2], 0.104; in assay [3], 0.638; in [5] it was 1.22; in [6] it was 1.32; in assay [7], 0.86. The composite z-score in assay [8] worked out at 1.3; in [9], 0.912; in [10], 0.403. For the same compound, the z-score in [4] was 2.36 (inactive).

For the compound `C=CCN1C(=O)[C@]2(O[C@H](CCn3cc([C@H](O)c4ccccc4)nn3)[C@@H]([Si](C)(C)c3ccc(OC)cc3)[C@@H]2C)c2cc(N3CCC3=O)ccc21`, the composite z-score was 1.48 in [1]; -0.29 in assay [2]; 0.224 in assay [3]; 0.864 in assay [5]; 0.169 in [6]; 0.0043 in [7]. Besides, the composite z-score in [8] was found to be 0.306; in assay [9] it was 0.815; in [10] it was 0.619. Further, in assay [4], the z-score was -0.619 (inactive).

Consider `Cc1ccc(S[C@]2(C(=O)NC3CC3)CC(=O)N(Cc3ccccc3)[C@@H]2c2ccc(CO)cc2I)cc1`, for which the composite z-score was 0.562 in assay [1]; 0.0491 in assay [2]; 0.717 in [3]; -0.794 in assay [5]; -0.281 in [6]; -1.34 in [7]. Besides, the composite z-score is -1.37 in assay [8], -1.59 in assay [9] and 0.5 in [10]. The z-score in assay [4] is -1.21 (inactive).

`CC(C)C(CO)N1C(=O)[C@@H]2C3C(=O)OCCC/C=C\[C@H]3OC23C=CCN(CCN2CCOCC2)C(=O)[C@@H]13` (stereo not given in full): the composite z-score is -0.768 in assay [1]; -0.355 in [2]; -0.45 in [3]; 0.0971 in assay [5]; 0.0585 in assay [6]; -0.203 in assay [7]. The composite z-score turned out to be 0.0915 in [8], 0.284 in [9] and 0.88 in [10]. The z-score in assay [4] is 0.963 (inactive).

Take `COc1ccc([Si](C)(C)[C@H]2[C@H](CCO)O[C@@]3(C(=O)N(Cc4ccc(N(C=O)c5ccccc5)cc4)c4ccccc43)[C@@H]2C)cc1`: the composite z-score is -0.0179 in assay [1]; -0.214 in assay [2]; 0.479 in [3]; -0.697 in assay [5]; -1.09 in [6]; -0.969 in [7]. The results for the composite z-score in [8], in assay [9] and in assay [10] were -0.251, -0.36 and 0.213, respectively. Besides, in assay [4], the z-score is -1.07 (inactive).

As for `CCCC[C@@H]1C[C@H]1[C@@H](NC(=O)c1cccs1)c1ccc(-c2ccccc2)cc1`, the composite z-score is -0.0357 in assay [1]; -0.0102 in [2]; 0.69 in assay [3]; 0.655 in assay [5]; -0.595 in assay [6]; -0.0136 in assay [7]. The composite z-score is 0.369 in assay [8], -0.116 in assay [9] and 1.3 in assay [10]. The z-score in assay [4] was -1.23 (inactive).

For the compound `C=C(CCCC)C(=O)CC[C@@H](OC(=O)c1ccccc1-c1ccccc1C(=O)O)c1ccc(OCCO)cc1`, the composite z-score in assay [1] is 1.19; in assay [2], -0.0379; in assay [3] it was 0.0075; in assay [5] it was 0.969; in assay [6], 0.585; in assay [7], -0.181. For the same compound, the composite z-score in assay [8] stood at 0.668; in assay [9] it was 0.55; in assay [10], 1.42. Further, the z-score in assay [4] is 0.962 (inactive).

`O=C1C2C=CC(C(O)c3cccc4ccccc34)N(Nc3ccccc3F)C2C(=O)N1c1ccccc1` (stereo not given): the composite z-score amounted to 0.927 in [1]; 0.977 in assay [2]; 1.02 in assay [3]; 0.606 in [5]; 1.18 in [6]; 0.172 in assay [7]. Besides, the composite z-score is 0.79 in assay [8], -0.311 in [9] and 0.723 in [10]. For the same compound, the z-score in [4] was -0.05 (inactive).

On to `COc1cc2c(cc1OC)CN(C(=O)[C@@H]1[C@H]3C(=O)O[C@H](c4ccccc4)[C@H](c4ccccc4)N3[C@H](c3ccccc3OCCO)[C@@]13C(=O)Nc1ccc(C#CCCO)cc13)CC2`, for which the composite z-score was 1.53 in assay [1]; 0.235 in assay [2]; 0.547 in assay [3]; 0.885 in assay [5]; 0.926 in assay [6]; 0.179 in [7]. For the same compound, the results for the composite z-score in [8], in assay [9] and in [10] were 0.896, 0.249 and 0.91, respectively. Moreover, in assay [4], the z-score is 0.107 (inactive).

With `CCCCCN1CC=CC23O[C@@H]4/C=C\CCC(C)OC(=O)C4[C@H]2C(=O)N(C(C)CO)[C@@H]3C1=O` (stereo not given in full), the composite z-score in assay [1] was -0.472; in [2] it was -0.225; in [3], -0.327; in assay [5], 0.171; in assay [6] it was 0.0131; in assay [7] it was -0.601. For the same compound, the composite z-score is -0.0103 in assay [8], -0.23 in [9] and 0.908 in [10]. The z-score in assay [4] was 0.304 (inactive).

As for `COc1ccc(CCNC(=O)[C@@]2(Sc3ccc(C)cc3)CC(=O)N(C(C)C)[C@@H]2c2ccc(CO)cc2I)cc1`, the composite z-score in assay [1] is 0.699; in assay [2], 0.187; in assay [3], 0.778; in assay [5], -0.316; in assay [6], -1.02; in assay [7], -0.719. Also, the values for the composite z-score in assay [8], in assay [9] and in [10] were -0.645, -0.267 and 1.08, respectively. Also, in [4], the z-score was -0.658 (inactive).
